Here are results for 93 molecules from ChEMBL document CHEMBL3988442, “University of Dundee, Small-Polar-MMV Screening Library” (2021).

Structures are written as SMILES. Hit rate of the full screen: of about 69,000 compounds, about 950 (1.4%) showed an effect of 50% or more. Only a selection was taken, and strong results are over-represented in it overall.

The assay concerns Mycobacterium tuberculosis. Put plainly: Cornell M. t heat shock assay. Note: in the data most compounds retested in dose-response had high values. Further details: dose or concentration left out as unconfirmed. The assay is classed as functional, organism-based.
In the case of `Cl.c1cnc(Nc2cc(CCC3CCCNC3)ccn2)cn1` (stereo not drawn), the “Percent Effect” value is listed as 5.615%.

Regarding `Cc1nc(C)n(CC2CCCN(c3ncnc4sccc34)C2)n1` (stereo not drawn), the “Percent Effect” value came out at 24.39%. The same measure for `NC1(c2nc(-c3ccccc3)cc(=O)[nH]2)CCCC1`: -2.897%. The same measure for `CN1C(=O)CCC12CCCN(C(=O)c1ccncc1F)C2.O=C(O)C(F)(F)F` (stereo not drawn): 38.17%; for `COc1ccc(C)c(NC(=O)NCc2cccc(N(C)C)n2)c1`: 29.74%.

`NC(=O)N1CCC2(CCN(C(=O)c3cccnc3)CC2)C1.O=C(O)C(F)(F)F`: the “Percent Effect” value stood at -5.676%.

With `CC(C)c1cc(N(C)Cc2noc(C3CCCC3)n2)n2nccc2n1`, the “Percent Effect” value is 67.06%. Take `NC(=O)CC1CC2(CCNCC2)c2cc(F)ccc21.O=C(O)C(F)(F)F` (stereo not drawn): the “Percent Effect” value is 15.23%. For the molecule `O=C(CN1C(=O)CCNC1=O)N1CCC(c2ccc(F)cc2)C1` (stereo not drawn), the “Percent Effect” value is 18.83%. For `COCC(=O)N1CCCC1c1ccnc(Nc2cnccn2)n1` (stereo not drawn), the “Percent Effect” value stood at -1.39%. Consider `Br.Cc1ccc(C(=O)CN(C2=NCCCCC2)c2ccccc2)cc1`, for which the “Percent Effect” value was 26.5%. The same measure for `CCc1ccc(CN2C[C@H](OCC(=O)N(C)C)[C@H]3COC[C@H]32)o1.O=C(O)C(F)(F)F`: 13.05%; for `Cc1cccc(CN2CCc3onc(Cn4cccc4)c3C2)n1.O=C(O)C(F)(F)F`: 14.85%; for `CCC(CNC(=O)c1ccccc1Br)N1CCc2ccccc2C1` (stereo not drawn): -2.045%. The same measure for `Cc1cccc(CN(Cc2ccccn2)S(=O)(=O)N(C)C)c1`: -11.53%. With `CN(C)[C@@H]1CCN(C(=O)c2ccccn2)[C@H]1Cc1cnn(C)c1` the figure was 76.59%; with `COc1cccc(OC)c1CN1CC(=O)N(c2ccc(C)cc2)CC1C` (stereo not drawn), 53.82%; with `CN1CCC(CNC(=O)c2cccc(C(F)(F)F)c2)c2ccccc21` (stereo not drawn), 80.18%.

As for `COCC1Cn2nnc(-c3cnn(C)c3)c2CN1Cc1ccsc1.O=C(O)C(F)(F)F` (stereo not drawn), the “Percent Effect” value is 14.81%.

Regarding `C=C1C(C)(C)[C@H]2CC[C@]1(C(=O)N1CCC(n3cc(CCO)nn3)CC1)C2`, the “Percent Effect” value is given as -7.185%. `c1ccc2c(c1)OCCCC2NCc1nnc2n1CCCCC2` (stereo not drawn): the “Percent Effect” value is 7.956%. With `Clc1ccc(C2(CNC3=NCCN3)CCCC2)cc1.I`, the “Percent Effect” value is 20.92%.

As for `O=C(c1cccnc1O)N1CCN(CCc2cccs2)CC1`, the “Percent Effect” value is listed as 3.025%. The same measure for `Cc1cc(NCc2cccc(C#N)c2)ccc1C(N)=O`: -8.044%; for `Cc1ccc(C(C)NCCc2nccn2Cc2ccccc2)o1` (stereo not drawn): -11.63%; for `Cn1cc(C(=O)NCc2cn3c(n2)CN(CC2CCOC2)CC3)cn1.O=C(O)C(F)(F)F.O=C(O)C(F)(F)F` (stereo not drawn): -28.66%. With `COCCN1C(=O)CC(N2CCN(c3ccc(OC)cc3)CC2)C1=O` (stereo not drawn) the figure was 70.99%; with `CCCc1nc(CNCC2CCCN2c2cccnn2)cs1` (stereo not drawn), 2.805%; with `CCCS(=O)(=O)N1CC(=O)N(Cc2ccccc2OC)CC(O)C1` (stereo not drawn), 56.43%. The same measure for `CCn1nc(CC(C)C)cc1C(=O)NCCCOC`: 92.73%.

`O=C(CCc1ccccc1Cl)NS(=O)(=O)c1ccc2c(c1)OCCO2`: the “Percent Effect” value was 62.1%. Consider `Cc1[nH]nc2ncc(C(=O)N3CCN(CC(C)O)CC3)cc12.Cl` (stereo not drawn), for which the “Percent Effect” value is -10.49%.

For the molecule `COc1ccc2c(c1)CN(C)C(=O)CCN2CC(O)C(F)(F)F` (stereo not drawn), the “Percent Effect” value is given as 35.74%. With `Cc1cc(C)n(CC2CCCN2C(=O)c2nccc3ccccc23)n1` (stereo not drawn) the figure was 3.715%; with `CCCOC1CCCN(c2nc(COC)nc3c2cnn3C)C1` (stereo not drawn), 67.42%; with `CC(C)[C@H](N)C(=O)N1CCCC(C2=Nc3ccccc3S(=O)(=O)N2)C1.Cl` (stereo partly drawn), 13.38%.

With `CCOc1ccccc1OCCN(C)Cc1nccn1C`, the “Percent Effect” value was -26.9%.

With `Cc1cccc(CN2CCC(Cc3ccccc3F)CC2)n1`, the “Percent Effect” value amounted to 100.5%.

For `Cc1noc(C)c1CN1CCn2cc(CNc3ccccn3)nc2C1.O=C(O)C(F)(F)F.O=C(O)C(F)(F)F`, the “Percent Effect” value was 4.3%. With `CCOC1COC2(CCN(c3cccc(C)n3)CC2)C1.O=C(O)C(F)(F)F` (stereo not drawn) the figure was -0.3848%; with `NC(=O)NC(=O)CCN1CCN(CC2CC2)c2ccccc21`, -11.96%. Consider `CCN(CC)C(=O)c1ccc(-c2ccsc2)nc1C`, for which the “Percent Effect” value was 85.72%. As for `CC(=O)N1[C@H](CN(C)C)C[C@@H]2CN(C(=O)c3cncc(C)c3)CC[C@@H]21.O=C(O)C(F)(F)F.O=C(O)C(F)(F)F`, the “Percent Effect” value was determined as -6.193%. For `Cc1c(NCc2ccccc2C#N)cccc1-n1cnnn1`, the “Percent Effect” value came to 16.44%. With `CN(CC1CCN(c2ccccc2)C1)c1ccc(Cn2ccnc2)cn1` (stereo not drawn) the figure was 105.3%; with `COC[C@H]1CC[C@@H]2[C@@H](CCN2Cc2ccccn2)O1.O=C(O)C(F)(F)F.O=C(O)C(F)(F)F`, -12.12%. Consider `COc1coc(C(=O)Nc2nc(-c3ccncc3)cs2)cc1=O`, for which the “Percent Effect” value is -11.7%. With `CC(C)NC(=O)N1CCc2ncc(CN3CCOCC3)n2CC1.O=C(O)C(F)(F)F` the figure was -16.24%. With `COCCC(=O)Nc1nccn1Cc1ccc(Br)cc1` the figure was 102.5%. Take `Cc1sc2nc(CCN)nc(N3CCN(S(C)(=O)=O)CC3)c2c1C`: the “Percent Effect” value stood at 12.46%. With `CC(C)Oc1ccc(C(=O)Cn2cnnc2[S+](C)[O-])cc1` (stereo not drawn), the “Percent Effect” value is reported as 17.53%. For the molecule `CC(=O)N1CCC[C@@H](NCc2ccc(F)cc2)[C@@H]1c1ccc(C)s1`, the “Percent Effect” value worked out at 15.69%.

Turning to `Cc1cc(Nc2ccccn2)nc(C2CCCN(CCO)C2)n1.O=CO` (stereo not drawn), the “Percent Effect” value is on record as -14.49%.

Turning to `CCN1CCC(CNCc2c[nH]nc2C(C)(C)C)C1.Cl` (stereo not drawn), the “Percent Effect” value is 48.77%. The same measure for `Cl.Cn1cc(CN2CCN(CC3(c4ccccc4)CC3)CC2)cn1`: -7.6%; for `CS(=O)(=O)c1nccn1Cc1ccc(C(N)=O)cc1`: 2.892%. Consider `COC(=O)Cn1c(=O)nc2n1C(=O)N(c1ccc(Br)cc1)C2`, for which the “Percent Effect” value was 18.41%. The same measure for `OCCOc1cc(F)ccc1NCc1cccc(F)c1F`: -41.85%; for `Cc1cnn(CC2CCCN2Cc2nnc(C3CC3)n2C)c1` (stereo not drawn): 10.04%. As to `CC(c1cc(F)ccc1F)N(C)CCS(=O)(=O)CCC(N)=O` (stereo not drawn), the “Percent Effect” value is 49.2%. Regarding `COCCO[C@H]1CCN(Cc2cccnc2)[C@H]1Cc1cccnc1.O=C(O)C(F)(F)F.O=C(O)C(F)(F)F.O=C(O)C(F)(F)F`, the “Percent Effect” value is on record as -30.96%. Take `CN(C)C(C)(C)CNC(=O)C(C)(C)c1ccccc1F`: the “Percent Effect” value was 97.79%. The same measure for `c1ccc(OCCNCc2cccs2)nc1`: -4.17%; for `O=c1cc(CN2CCCC2)nc2n1CCCN(CC1CCOCC1)C2`: -14.03%; for `c1ccc2oc(CN3CCCC3c3noc(C4CC4)n3)nc2c1` (stereo not drawn): 17.43%. The same measure for `Cc1ccnc(NC(=O)c2[nH]nc(C(C)C)c2Br)c1`: 68.96%. The same measure for `Cc1ccc(N2CCO[C@H]3CN(Cc4ccoc4)C[C@H]32)nn1.O=C(O)C(F)(F)F.O=C(O)C(F)(F)F`: -23.95%; for `CC1CN(CC(=O)NC2CCCC2)CCN1c1ccc2nncn2n1` (stereo not drawn): 176.2%. Take `CC(C)COC(C)C(=O)NCCNS(C)(=O)=O` (stereo not drawn): the “Percent Effect” value was -20.75%.

Take `CS(=O)(=O)CCNCc1ccc(OCc2cscn2)cc1`: the “Percent Effect” value was -2.969%.

For the molecule `CCc1ccc(CN(C)Cc2nc(COc3ccccc3)no2)nc1`, the “Percent Effect” value was 62.03%.

For the molecule `CC(C)CCC1=NC2(CCN(C(=O)N3CCN(C)CC3)CC2)C(=O)N1`, the “Percent Effect” value was 15.27%. In the case of `Cc1cccc(CN2C(=O)CC[C@@H]3[C@H]2CCN3Cc2ccc(C)s2)n1.O=C(O)C(F)(F)F.O=C(O)C(F)(F)F`, the “Percent Effect” value is on record as 6.515%.

For `CCOC(=O)N1CC2(CCNCC2)c2cc(Cl)ccc21.Cl`, the “Percent Effect” value is -1.259%. With `Fc1ccccc1CN(CCCn1ccnc1)CC1CCOC1.O=C(O)CC(O)(CC(=O)O)C(=O)O` (stereo not drawn) the figure was -23.62%; with `CCN1CCC(N2CCC(C(=O)N(C)C)CC2)CC1.O=C(O)C(F)(F)F.O=C(O)C(F)(F)F`, 2.155%; with `O=C(O)C(F)(F)F.O=C1N(Cc2cccnc2)CCC12CCCN(c1ncc(F)cn1)C2` (stereo not drawn), 4.445%.

In the case of `Cc1cc(CN2CC[C@H]3C[C@H](C(=O)N4CCC(C)CC4)O[C@H]3C2)no1.O=C(O)C(F)(F)F`, the “Percent Effect” value came to -0.569%. The same measure for `Cc1ccc(N2CC[C@H]3O[C@H](C(=O)N4CCCCO4)CC[C@H]32)nn1.O=C(O)C(F)(F)F`: 36.81%; for `Cc1cccc(CN2CCCn3c(nnc3Cn3cccn3)C2)n1.O=C(O)C(F)(F)F`: -30.89%; for `Cc1nc(-c2ccc(CNS(=O)(=O)N(C)C)cc2)ccc1C(N)=O`: 10.37%. For `O=C(O)C(F)(F)F.O=C(O)C(F)(F)F.c1cc(CO[C@@H]2CC[C@H]3[C@H]2OCCN3Cc2ccoc2)ccn1`, the “Percent Effect” value is on record as -10.25%. With `CSCC[C@@H](CO)Nc1nc(-c2ccccn2)nc2c1c(C)nn2C` the figure was 63.32%. The same measure for `COCC(=O)N1CCN(CCn2cccn2)c2nc(C)ccc2C1.O=C(O)C(F)(F)F`: -7.36%; for `Cc1ccc(C(=O)N2CCc3ccc(=O)n(CCN(C)C)c3CC2)o1.O=C(O)C(F)(F)F`: -16.57%.

Regarding `O=C(O)C(F)(F)F.c1nc2c(c(C3CC3)n1)CCN(CC1CCOC1)CC2` (stereo not drawn), the “Percent Effect” value is reported as 4.72%. The same measure for `O=C(N[C@H]1COC[C@@H]1N1CCCC1)c1c[nH]nc1C1CCCCC1`: 69.58%; for `O=C(O)C(F)(F)F.O=C(c1ccc(F)cc1)N1C[C@@H]2CCN(c3cccnc3)C[C@@H]2C1`: -7.242%.

Regarding `CC(N)Cc1ccccc1Sc1ccccc1.O=C(O)/C=C\C(=O)O` (stereo not drawn), the “Percent Effect” value was 31.83%.

As to `Cc1csc(NC(=O)Cn2nc(C)ccc2=O)n1`, the “Percent Effect” value is given as -1.06%.

For `O=C(NCCc1ccccn1)C1(n2cnnn2)CCCCC1`, the “Percent Effect” value was -1.374%. `O=C(O)C(F)(F)F.O=C1COC2(CCN(Cc3ccco3)CC2)CN1`: the “Percent Effect” value is listed as -45.46%. With `O=C(CN1C(=O)CCNC1=O)N1CCOC(c2ccc(F)cc2)C1` (stereo not drawn) the figure was 12.93%.
